# High-throughput results as filed in PubChem BioAssay.
# Shown are actives, neighbours in structure and some others; about 21% of the full set was active somewhere.
# Pf growth 48h: Primary qHTS for delayed death inhibitors of the malarial parasite plastid, 48 hour incubation. P. falciparum luciferase growth in erythrocytes, 48 h. 310,000 compounds, 5.9% hits. Potency, µM (top dose mostly 28.7 µM), without a hit: at the highest dose activity change, negative = inhibition, most hits filed as inhibitors; further: potency means the concentration at half of the fitted maximal effect; on the % scale 0 is the no-effect control and ±100 the full control effect
#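 Cell-based growth assay: transgenic P. falciparum expressing firefly luciferase, cultured in red cells within RPMI 1640 containing 0.5% w/v Albumax, 24 mM bicarbonate and gentamycin. A drop in luciferase activity indicates inhibition.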
# Sm TGR inh: qHTS Assay for the Inhibitors of Schistosoma Mansoni Peroxiredoxins; Schistosoma mansoni thioredoxin glutathione reductase (TGR), Q962Y6; purified TGR, DTNB reduction, TNB absorbance 405 nm; Potency, µM (top dose mostly 114 µM), inactives show at the highest dose activity change, negative = inhibition, hits mostly inhibitors; 360,000 compounds, 3% hits; AID 485364, 2010; further: potency means the concentration at half of the fitted maximal effect; on the % scale 0 is the no-effect control and ±100 the full control effect; nearly all actives have a fitted effect of over 60% in size
#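 Kinetic colorimetric format: TGR-catalysed, NADPH-driven DTNB reduction monitored via TNB absorbance. Enzyme dispensed at 20 nM; compound exposure 15 min at room temperature before reaction start.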
# Shiga toxin inh: A qHTS for Small Molecule Inhibitors of Shiga Toxin | AID 2315, 2010 | 290,000 compounds, 9.2% hits | Vero cells, Shiga toxin protein synthesis inhibition reporter | inhibition, % at 38.7 µM; in the data active means inhibition mostly above about 28%, no sharp cut-off; inactive means mostly below about 43%; further: 0% is about no effect
# Cycloheximide cs: Cycloheximide Counterscreen for Small Molecule Inhibitors of Shiga Toxin | cell reporter, cycloheximide protein synthesis inhibition counterscreen | max response, % | 300,000 compounds, 12% hits; in the data active means max response mostly above about 13%, no sharp cut-off; inactive means mostly below about 14%; further: read at 38.3 µM for the half of the compounds with a filed dose; 0% is about no effect
# Pf growth 96h: Primary qHTS for delayed death inhibitors of the malarial parasite plastid, 96 hour incubation; Potency, µM (highest dose often 28.7 µM), without a hit: top-dose activity change, negative = inhibition, actives largely listed as inhibitors; AID 504834, 2011; P. falciparum luciferase reporter growth, 96 h; 320,000 compounds, 6.9% hits; further: potency means the concentration at half of the fitted maximal effect; on the % scale 0 is the no-effect control and ±100 the full control effect
#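 Erythrocytes infected with luciferase-expressing P. falciparum were dispensed at 2% hematocrit and 0.05% parasitemia (final), then incubated with compounds 96 hours at 37 C in 5% CO2. Luminescence after detection reagent addition reported growth.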
# NS1 inh: qHTS Assay for Inhibitors of Influenza NS1 Protein Function; 270,000 compounds, 0.4% hits; Potency, µM (top dose mostly 46.1 µM), inactives show top-dose activity, positive = more growth; AID 2326, 2010; calls by dose curve; further: potency means the concentration at half of the fitted maximal effect; actives are rising curves; nearly all actives have a fitted effect of over 50% in size
#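 OD600 was taken as the measure of yeast growth restored by compound in an NS1-expressing S. cerevisiae strain. Cells had been washed out of glucose medium and diluted 1:100 into galactose -URA medium, pH 6.0.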
# * marks the source's active call; other numbers are inactive results; i = inactive; ? = inconclusive; . = no result given; + = active, no number; [ ] = another dose, or the depositor's remark. Unless noted, the call rests on the fitted dose curve; in most records, active means well fitted curve in the direction sought with a large enough effect; inconclusive means small, poorly fitted or top-dose-only effect, or another doubt; inactive means no such curve, though single readings can be large; an effect the other way counts as inactive or inconclusive.
SMILES,Pf growth 48h,Sm TGR inh,Shiga toxin inh,Cycloheximide cs,Pf growth 96h,NS1 inh
Cc1cc2c(cc1S(=O)(=O)Nc1ccc(C(C)C)cc1)OCCN2C,?,5%,.,.,12µM*,.
Cc1oc(-c2ccccc2Cl)nc1CS(=O)(=O)CC(=O)NC1CCCC1,?,45µM*,3,-2,?,-11%
c1ccc(Cn2c(NCc3ccncc3)nc3ccccc32)cc1,58%,-5%,52*,26*,384%,6%
NC(=O)C1(N2CCCCC2)CCN(C(=S)Nc2cc(F)cc(F)c2)CC1,-15%,.,-3,-2,19%,0%
Cc1nc(N2CCN(c3ccccn3)CC2)c2c(C)c(C(=O)Nc3ccc(Br)cc3C)sc2n1,2.9µM*,8%,18,-2,-28%,-2%
CN(C)S(=O)(=O)c1cccc(NC(=O)c2cccc(S(=O)(=O)N3CCc4ccccc43)c2)c1,5.9µM*,-2%,.,.,9.3µM*,.
Cc1cccc(NC(=O)Cn2c(C)c(C#N)c3ccccc32)c1C,2.1µM*,5%,-5,-3,.,-6%
COc1ccc(NC(=O)Nc2cccnc2)cc1,118%,2%,44*,23*,?,.
Cn1ccnc1SCC(=O)Nc1ccc2nc(SCC(=O)NC3CC3)sc2c1,46%,2%,113*,33*,?,4%
COc1ccc(S(=O)(=O)N2CCCCCC2)cc1NC(=O)Cc1cc(OC)c(OC)c(OC)c1,?,6%,-3,1,3.7µM*,15%
O=C(Nc1ccc2c(c1)OCCO2)c1ccc(Cl)c([N+](=O)[O-])c1,36%,-3%,+,56*,34%,2%
CC(/C=N/Nc1nnc2c(n1)[nH]c1ccccc12)=C\c1ccco1,.,?,65,32*,?,11%
CCOC(=O)C1=C(C)N=c2s/c(=C\c3ccc(OC(C)=O)c(OCC)c3)c(=O)n2C1/C=C/c1ccccc1 (stereo unspecified),10µM*,8%,-6,-2,20%,?
Fc1ccccc1OCCCCSc1ncccn1,33%,-15%,22,27*,141%,0%
CCOc1ccc(NC(=O)c2c(NCc3cc(OC)c(OC)cc3OC)sc3c2CCCC3)cc1,.,-27%,.,.,.,.
Cc1ccc(NC(=O)C2CC(=O)N(c3ccc(OC(C)C)cc3)C2)cc1 (stereo unspecified),.,-1%,.,.,.,.
O=C1NC[C@H](c2ccccc2)N(CCC23CC4CC(CC(C4)C2)C3)C1=O,?,-3%,.,.,?,.
O=C(O)c1ccccc1-c1ccccc1C(=O)c1ccccc1,.,.,.,.,.,-4%
Cc1ccc(OCC(=O)Nc2ccc(OCc3cc(=O)n4cccc(C)c4n3)cc2)cc1C,.,0%,.,.,.,.
O=C(/C=C/C=C/c1ccccc1)CC1(O)C(=O)Nc2ccccc21 (stereo unspecified),15%,?,37,19*,?,.
Cc1nn(C)c(C)c1/C=C(/C(=O)C(C)(C)C)n1cncn1,-13%,?,17,-1,-25%,-1%
Cc1ccc2[nH]c(=O)c(CN(CCCO)C(C)c3nnnn3Cc3ccco3)cc2c1 (stereo unspecified),2.3µM*,-36%,-7,-2,-10%,-4%
Cc1csc(NC(=O)C(C)N2C(=O)c3ccccc3S2(=O)=O)n1 (stereo unspecified),-4%,6%,-1,-2,22%,-2%
COc1ccc(OC)c(NC(=O)c2ccc(-c3csc(C)n3)cc2)c1,?,-14%,.,16*,1%,-75%
CN(Cc1ccccc1)C(=O)CN1C(=O)NC2(CCCCCCC2)C1=O,9.3µM*,8%,.,.,?,.
SMILES,Pf growth 48h,Sm TGR inh,Shiga toxin inh,Cycloheximide cs,Pf growth 96h,NS1 inh
CCOC(=O)c1ccc(-c2c(C)cc3oc(=O)cc(-c4ccccc4)c3c2C)cc1,.,.,i,32*,.,.
CC(C)(C)c1ccc(CN2N=C(/C=C/c3ccccc3)CCC2=O)cc1,?,14%,-14,7,-2%,.
N/C(Cn1cncn1)=N\NC(=O)C(=O)Nc1cccc(C(F)(F)F)c1,12%,-4%,-5,-1,39%,2%
O=C(O)c1cccc(Nc2ccncc2[N+](=O)[O-])c1,13%[0.00184 µM],3%,-4,3,?,6%
COc1cc(-c2nc3ccccc3c(=O)n2N)cc(OC)c1OC,13%,-3%,-2,-2,?,10%
COc1ccc(C(CNC(=O)c2ccccc2C)N2CCCC2)cc1 (stereo unspecified),.,-1%,12,5,-18%,-11%
N#Cc1ccc(NC(=O)Cn2cnc(S(=O)(=O)N3CCCCC3)c2)cc1,10%,-17%,-6,-3,?,-9%
COc1ccc(C(=O)NC2CCCN(Cc3ccc(Cl)cc3)C2)c(OC)c1 (stereo unspecified),?,-22%,-16,-2,-20%,-19%
O=C(N/N=C/c1c[nH]c2ccccc12)c1cc(-c2ccccc2)n[nH]1,-5%,0%,22,7,1%,6%
COc1ccc(/C=C2/Sc3ccc(C(=O)N4CCOCC4)cc3NC2=O)cc1OC,?,0%,-9,-1,15µM*,5%
CC(C)c1nn2c(=O)cc(CSc3ccccc3NC(=O)c3ccccc3F)nc2s1,?,11%,7,-3,8.3µM*,-15%
CS(=O)(=O)N1CCN(C(=O)C(Sc2ccccc2)c2ccccc2)CC1 (stereo unspecified),3%,-15%,-17,-2,.,-20%
Cc1cccc2sc(N(CCCN(C)C)C(=O)c3cc4ccccc4oc3=O)nc12,-21%,-3%,12,13,?,-1%
O=C1C=C(c2cccc(CO)c2)C[C@@H](c2ccc3c(c2)OCO3)C1,?,0%,.,.,?,.
[N-]=[N+]=CC(=O)COC(=O)c1ccccc1,.,.,.,.,.,-6%
COc1ccc(C(c2nnnn2CS(=O)(=O)c2ccc(C)cc2)N2CCN(c3ncccn3)CC2)cc1 (stereo unspecified),9.3µM*,0%,15,-3,?,12%
O=C(O)C1CCN(S(=O)(=O)c2cccc3nonc23)CC1,-3%,-12%,1,-4,25%,-5%
O=C(NCCC1=CCCCC1)c1cccc(S(=O)(=O)N2CCCCC2)c1,?,2%,.,.,?,.
Cc1ccc(NC(=O)CN(C)CC(=O)N(C)Cc2ccccc2)cc1,?,-3%,.,.,32%,.
CCN1CCN(C(=O)/C=C/c2cccc(Cl)c2)CC1,8%,6%,23,15*,0%,14%
CCn1cc([N+](=O)[O-])c(C(=O)Nc2ccc3c(c2)OCCO3)n1,157%,-15%,47*,38*,12%,?
COc1ccccc1NS(=O)(=O)c1cccc(NC(=O)Cc2cccs2)c1,-4%,-19%,-18,-2,2%,24%
